Screens deposited in PubChem BioAssay by several laboratories.
PP1 counter = blocks human PP1-alpha phosphatase, a PP5 counter-screen. AID 2235. purified PP1alpha, OMFP fluorescence. actives 0.9% (n = 320,000). P62136. inhibition, % at 6.7 µM;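 active means inhibition above the mean inhibition of all tested compounds plus 3 SD, computed separately for each screening campaign, cut at about 15% in these data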
Exocytosis inh = lytic granule exocytosis inhibition; TALL-104 LAMP-1 surface exposure, flow cytometry; cells stimulated with thapsigargin and PMA; AID 651702; actives 0.66% (n = 360,000); inhibition, % at 10 µM;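 active means inhibition above about 55%, limit read from the data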
NadD block = inhibitors of Staphylococcus aureus NadD; purified NadD enzyme, colorimetric absorbance read-out; AID 602399; inhibition, % at 20 µM; actives 0.78% (n = 360,000); in the data active means inhibition above about 26%
Beta2AR agonist = human beta-2 adrenergic receptor agonism by FAP | P07550 | Am2.2-beta2AR cells, FAP receptor internalization, flow cytometry | response, % (test concentration not listed) | actives 0.43% (n = 340,000);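 active means response above a set limit, near 3 SD of response in nonfluorescent compounds, cut at about 42% in these data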
GRK2 aptamer HTS = human GRK2 inhibition via aptamer displacement; AID 488847; bead flow cytometry, FAM-aptamer displacement from GRK2; actives 0.59% (n = 330,000); inhibition of aptamer binding, % at 10 µM; P25098;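 active means inhibition of aptamer binding above 40%, roughly 3 SD of noise, on plates passing a quality check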;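 further: median bead fluorescence of bound FAM aptamer so fluorescent compounds give negative values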
PP1 confirm = confirmation of human PP1 phosphatase inhibitors; actives 52% (n = 1,900); inhibition, % at 6.7 µM; shares compounds with PP1 counter; purified PP1alpha, OMFP substrate fluorescence;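 active means mean PP1 inhibition above a set limit taken from the earlier primary screen, cut at about 15% in these data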
PP5 counter = inhibits human PP5 phosphatase in PP1 counter-screen; actives 4% (n = 1,900); AID 2360; purified PP5c, OMFP fluorescence; inhibition, % at 6.7 µM; shares compounds with PP1 counter;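 active means mean PP5 inhibition over triplicate wells above about 9.5% taken from the earlier PP1 screen, limit read from the data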
Target sequence (P53041 whole entry, looked up): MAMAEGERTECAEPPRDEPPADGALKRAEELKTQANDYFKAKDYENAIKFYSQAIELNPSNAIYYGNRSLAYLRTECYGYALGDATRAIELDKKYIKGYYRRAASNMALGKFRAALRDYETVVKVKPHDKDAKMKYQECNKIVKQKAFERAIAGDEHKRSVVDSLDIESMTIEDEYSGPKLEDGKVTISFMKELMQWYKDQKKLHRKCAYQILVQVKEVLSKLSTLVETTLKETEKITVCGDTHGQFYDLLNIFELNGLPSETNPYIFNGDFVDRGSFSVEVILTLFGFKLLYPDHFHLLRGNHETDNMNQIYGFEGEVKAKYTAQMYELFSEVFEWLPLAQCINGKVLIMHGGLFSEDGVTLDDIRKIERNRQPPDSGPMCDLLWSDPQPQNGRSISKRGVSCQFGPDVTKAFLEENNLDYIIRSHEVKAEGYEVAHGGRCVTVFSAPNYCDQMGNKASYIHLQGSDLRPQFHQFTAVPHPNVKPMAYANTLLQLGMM
The depositor's hits bear a star; / = not tested or not shown. In the library only some 2.9% were active in any assay of this set; here they are far more common.

SMILES	PP1 counter	Exocytosis inh	NadD block	Beta2AR agonist	GRK2 aptamer HTS	others
COc1ccc(-c2cc(-c3ccccc3)[n+](C)c(-c3ccccc3)c2)cc1	-1	4	14	-8	1
CCCCn1c(=O)c(C(=O)Nc2ccccc2)c(O)c2ccccc21	-2	0	-3	5	0
CC1CCC(C(C)C)C(OC(=O)Cn2c(COc3ccccc3)[n+](C)c3ccccc32)C1 (centres undefined)	15	84*	1	11	0
COc1ccc(C2c3c(nc(C)[nH]c3=O)Oc3c2c(=O)oc2ccccc32)cc1 (centres undefined)	-4	/	/	/	0
c1cncc(C2Nc3cccc4cccc(c34)N2)c1	23*	8	18	2	0	PP1 confirm=-5;PP5 counter=-1
CCCCn1c(=O)c(C(=O)Nc2ncccc2C)c(O)c2ccccc21	28*	0	28	2	0	PP1 confirm=26*;PP5 counter=-1
CN1CC(C#N)C2(O)c3ccccc3CCC2C1 (centres undefined)	-6	-4	0	-17	8
COC(=O)C1=C(c2ccc(OC)c(OC)c2)C[C@@H]2CC[C@H]1N2C(=O)N1CCCCC1	-3	1	4	11	2
CC1CCN(S(=O)(=O)c2ccc(NN=C(C#N)C#N)cc2)CC1	0	/	/	/	0
Cc1ccc(N2C(=O)NC(=O)/C(=C\c3cc(C)n(-c4ccc(C(=O)O)cc4)c3C)C2=O)cc1	0	9	4	0	18
COc1ccccc1-n1c(-c2ccccc2)nc2ccccc2c1=O	/	-10	-1	-4	/
COc1ccc(-n2nnnc2C(CCSC)N2CCC3(CC2)C(=O)NCN3c2ccccc2)cc1 (centres undefined)	/	0	4	/	/
CC(=O)c1cccc(NC(=O)N2C[C@H]3C[C@@H](C2)c2cccc(=O)n2C3)c1	-2	6	-2	14	1
NC(N)=N/N=C/c1ccc(N(c2ccccc2)c2ccccc2)cc1	38*	25	13	38	0	PP1 confirm=25*;PP5 counter=-3
Cc1ccc2c(C)cccc2c1	/	-3	-1	0	/
CN(C)P(=O)(N(C)C)N1CC1	/	9	-1	0	/
CCC1CO/C(=C(\C(Cl)=C(Cl)Cl)[N+](=O)[O-])N1Cc1ccc(Cl)nc1 (centres undefined)	-2	9	-10	0	0
O=C1NC(=O)N(c2ccc(Cl)cc2)C(=O)/C1=C\c1ccc(Sc2nc3ccccc3[nH]2)o1	3	-2	55*	2	7
O=C1C(=O)c2cccc3cccc1c23	-1	2	-1	18	2
N#CC(C#N)=NNc1ccc(S(N)(=O)=O)cc1	0	-1	41*	8	4
CC1([N+](=O)[O-])COP(=O)(NC2CC2)OC1 (centres undefined)	/	7	1	-2	/
COc1ccc2c(c1)C13CCN4CC5=CCOC6CC(=O)N2C1C6C5CC43 (centres undefined)	/	-2	6	/	/
Cc1ccc(N2C(=O)NC(=O)/C(=C\C=C\c3ccco3)C2=O)cc1C	-2	59*	2	60*	7
COc1ccc(-[n+]2c(-c3ccccc3)cc(-c3ccc(C)cc3)cc2-c2ccccc2)cc1	4	74*	3	1	0
Cc1cccc(N2C(=O)NC(=O)/C(=C/c3ccc([N+](=O)[O-])o3)C2=O)c1	2	/	/	/	44*
SMILES	PP1 counter	Exocytosis inh	NadD block	Beta2AR agonist	GRK2 aptamer HTS	others
CNc1cc(Cl)c2nonc2c1[N+](=O)[O-]	/	16	-1	106*	/
Cn1cccc1/C=C1\C(=O)NC(=O)N(Cc2ccco2)C1=O	/	-2	5	10	/
O=C1NC(=S)N(C2CC2)C(=O)/C1=C/c1ccc2c(c1)CCN2CCCCl	-4	-1	18	8	4
Cc1cc(/C=C2\C(=O)NC(=O)N(Cc3ccccc3)C2=O)c(C)n1-c1ccc(Cl)c(C(=O)O)c1	3	2	7	-4	100*
C[C@H]1[C@@H](OS(=O)(=O)O)C[C@@H]2C[C@H]([C@@H](O)c3cc(=O)[nH]c(=O)[nH]3)NC3=NC[C@H]1N32	/	0	10	-3	/
CN1/C(=C\C=C\C2=[N+](C)c3ccc4ccccc4c3C2(C)C)C(C)(C)c2ccccc21	36*	/	/	/	84*
Cc1ccc(N2C(=O)NC(=O)/C(=C\c3ccoc3)C2=O)cc1	-3	2	1	4	10
CN(C)C1C(=O)C(C(N)=O)=C(O)C2(O)C(=O)C3=C(O)c4c(O)cccc4C(C)(O)C3C(O)C12 (centres undefined)	33*	23	1	3	3	PP1 confirm=-4;PP5 counter=-4
Cc1cccc(N2C(=O)NC(=O)/C(=C\c3cccn3-c3ccc(Cl)cc3)C2=O)c1	8	73*	23	14	0
CN1CCN(c2ccc(/C=C3\C(=O)NC(=S)N(c4cccc(Br)c4)C3=O)o2)CC1	1	-1	10	-77	0
COC1C(O)C(C)OC(OC2CCC3(C)C(CCC4C3C(O)CC3(C)C(C5=CC(=O)OC5)CCC43O)C2)C1O (centres undefined)	/	-4	3	8	/
O=[N+]([O-])c1ccc(Cl)c([N+](=O)[O-])c1	-2	24	2	59*	3
CCCCCC1(C(C)C)C(=O)NC(=S)NC1=O	/	-2	0	0	/
C=C1C(=O)O[C@@H]2C[C@@H](C)[C@@H]3C4OC4C(=O)[C@@]3(C)[C@@H](O)[C@H]12 (some centres undefined)	1	-3	5	43*	2
O=C1C(=O)c2ccccc2-c2ccccc21	40*	85*	3	103*	28
CC(C)(O)/C=C/C(=O)C(C)(O)C1C(O)CC2(C)C3CC=C4C(C=C(O)C(=O)C4(C)C)C3(C)C(=O)CC12C (centres undefined)	/	8	-3	42*	/
CCOC(=O)C1(CCOc2ccccc2)CCN(Cc2cccc(O)c2)CC1	2	90*	-3	-4	0
O=c1[nH]c(O)c(/C=C2/C=CC(c3cc(Cl)ccc3Cl)=N2)c(=O)[nH]1	19*	92*	64*	-23	0	PP1 confirm=47*;PP5 counter=-6
O=C1CC=C2C3CC4N(CCC45c4ccccc4N1C25)CC3=CCO (centres undefined)	/	-2	-3	-6	/
COC(=O)C1CN(C#N)N(c2ccc(Cl)cc2)C12c1ccccc1-c1ccccc12 (centres undefined)	10	69*	6	40	0
Cc1ccc(C[n+]2c(-c3ccc(C)cc3)cc(-c3ccc(C)cc3)cc2-c2ccc(C)cc2)cc1	24*	-7	9	-11	0	PP1 confirm=-6;PP5 counter=1
CCCCCCn1c(=O)c(C(=O)Nc2ncccc2C)c(O)c2ccccc21	26*	4	15	-6	0	PP1 confirm=18*;PP5 counter=-2
